Test results reported in PubChem BioAssay AID651821 (The Scripps Research Institute Molecular Screening Center, 2012).
Hit rate of the full screen: of about 370,000 compounds, about 4,700 (1.3%) were called active. The sample as a whole holds a higher share of actives than the screen did. Values without a mark were called inactive.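 Rule for the calls: active = inhibition above the plate cutoff, the mean of all test compounds on that plate plus 3 SD (cut at about 35% in these data); inactive = the rest.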

Test: binders of r(CAG) RNA repeats, primary screen, biochemical, fluorescence (AID 651821);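 note: 0% = DMSO alone and 100% = 100 µM mitoxantrone as full dye displacement; higher means more dye released from RNA so lower well fluorescence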
Details: r(CAG) RNA repeat, TO-PRO-1 dye displacement fluorescence; at 3 µM; active compounds read high

SMILES | inhibition
COC(=O)[C@]12C[C@H](CC(=O)NCCC(C)C)C(=O)N(CCc3ccc(OC)c(OC)c3)C1=C[C@H](C(C)(C)C)O[C@@H]2C | 0.35%
O=C(O)CCn1cc(/C=C/C(=O)c2ccc(Cl)cc2)c(-c2cccc(Br)c2)n1 | 82.8% (active)
COc1cccc(CNC(=O)[C@H]2CCCN2C(=O)[C@H]2CCCN2C(=O)C2CCCCC2)c1 | 1.57%
COc1ccc(-n2c(SCC(=O)NC3CCCC3)nnc2-c2ccncc2)cc1 | 3.34%
CSc1nc(-c2ccccc2)nc(C(Cl)Cl)n1 | -0.59%
Nc1nc2c(ncn2[C@@H]2O[C@H](C(=O)N[C@@H](Cc3ccccc3)C(=O)NCc3ccccc3)[C@@H](O)[C@H]2O)c(=O)[nH]1 | 3.57%
COc1ccc(-n2c(COc3ccc(C)cc3)nnc2SCC(=O)Nc2ccc(Oc3ccccc3)cc2)cc1 | 5.38%
Cc1ccc(NC(=O)CC2S/C(=N/N=C3\CCCc4ccccc43)NC2=O)cc1 (centres undefined) | 42.2% (active)
CC(=O)Nc1ccc(S(=O)(=O)Nc2nc(-c3ccc(C(C)(C)C)cc3)cs2)cc1 | 66.5% (active)
O=C(c1cn(-c2ccccc2)nc1-c1cccnc1)N1CCN(S(=O)(=O)c2ccccc2F)CC1 | 3.83%
O=C(Nc1nc2ccc(Cl)cc2s1)c1cc(-c2ccc(Cl)cc2)nc2ccccc12 | 7.74%
COC(=O)C[C@@H]1CC[C@H]2[C@@H](COc3ccc(NS(=O)(=O)CC(F)(F)F)cc3C(=O)N2C)O1 | 2.52%
Cc1ccccc1CN1CCCCC(NC(=O)c2cccc(C#N)c2)C1=O (centres undefined) | 3.06%
O=C1NC(=O)C2C1C(c1ccc([N+](=O)[O-])cc1)=NN2Cc1ccccc1 (centres undefined) | 10.9%
N#Cc1c(NC(=O)C2CCCO2)sc2c1CCCCC2 (centres undefined) | -2.89%
COc1ccc(NC(=O)CSc2nnnn2-c2cccc(OC)c2)cc1 | 1.33%
Cc1cc(NS(=O)(=O)c2ccc(NC(=O)C(C)Oc3cccc(C)c3C)cc2)nc(C)n1 (centres undefined) | 18.4%
N#Cc1c(NC(=O)C2CC(Cl)=CCC2C(=O)O)sc2c1CCCCC2 (centres undefined) | 42.8% (active)
Cc1ccc(C(C)C)c(OCCSc2nc3ccccc3n2CC(=O)O)c1 | 40.7% (active)
Cc1cc(C)cc(NC(=O)N2CCC(N(C)CCC(C)C)CC2)c1 | 3.3%
COc1ccccc1C(=O)NC(CCSC)C(=O)NNC(=O)c1ccccc1C (centres undefined) | -5.48%
CSc1nsc(SCC(=O)Nc2cc(C(=O)O)ccc2C)n1 | 7.69%
CN1CCN(S(=O)(=O)c2cccc(C(=O)N3CCc4ccccc43)c2)CC1 | 0.16%

SMILES | inhibition
Cc1ccc(Nc2nc(-c3ccc(O)cc3O)cs2)nc1 | 36.2% (active)
Cc1ccc(C(=O)c2ccc(N3CCN(C)CC3)c([N+](=O)[O-])c2)cc1 | -0.77%
COC(=O)c1cc2c(c3c4ccccc4n(S(=O)(=O)c4cccc(C)c4)c13)C(=O)N(Cc1ccccc1)C2 | 15.1%
CN1CCN(S(=O)(=O)c2cccc(C(=O)Nc3sccc3C#N)c2)CC1 | 44.6% (active)
Cc1ccc(OCC(=O)Nc2ccc(C(=O)O)cc2NC(=O)COc2ccc(C)c(C)c2)cc1C | 19.4%
COc1ccc(/C=C(/NC(=O)c2ccco2)C(=O)Nc2ccc(C(C)=O)cc2)cc1 | 1.57%
N#Cc1c(-c2ccc(F)cc2)cc(C2CC2)nc1SCC(=O)c1cccs1 | 1.58%
O=C(O)c1ccc(NC(=O)c2ccc(COc3ccc(Cl)cc3)o2)cc1 | 22.1%
Cc1nnc(SCC(=O)NCc2cccs2)[nH]c1=O | 1.73%
CN(CCc1ccccc1)C(=O)c1cccc(NC(=O)Cc2ccc([N+](=O)[O-])cc2)c1 | 1.94%
Cc1coc2cc3oc(=O)c(CCC(=O)O)c(C)c3cc12 | -1.41%
COc1ccc(-c2cc(-c3nnc(SCc4ccc([N+](=O)[O-])cc4)n3N)[nH]n2)cc1 | 9.69%
CC1(C(=O)NS(=O)(=O)c2ccc3ccccc3c2)CCN1C(=O)C1(c2ccc(Cl)cc2)CCC1 (centres undefined) | 68.5% (active)
C#CCNC(=O)C[C@H]1C[C@@]2(C(=O)OC)C(=C[C@H](C(C)C)O[C@@H]2C2CC2)N(Cc2ccco2)C1=O | -0.82%
CC(Sc1ncnc2c1cnn2-c1ccccc1)C(=O)Nc1ccc(N2CCOCC2)cc1 (centres undefined) | 5.83%
Cc1ccc(C)c(NC(=O)CCS(=O)(=O)c2ccccc2)c1 | 5.79%
COc1ccc(C2C(C#N)=C(N)Oc3n[nH]c(C)c32)cc1CN1CCN(c2ccc(F)cc2)CC1 (centres undefined) | 0.94%
COCCCNC(=O)C[C@H]1C[C@@]2(C(=O)OC)C(=C[C@H](C(C)(C)C)O[C@@H]2C)N(Cc2ccc3c(c2)OCO3)C1=O | -0.27%
Cn1c(SCc2nc3ccccc3s2)nnc1-c1ccc2c(c1)OCO2 | -0.18%
CCOC(=O)[C@]12CCCC3=C1N(CCC3)C(=O)[C@@H](CC(=O)NCc1cccs1)C2 | -1.37%
COc1ccc(Br)cc1/C=N/Nc1ccc(S(=O)(=O)Nc2ccccc2C(=O)O)cc1[N+](=O)[O-] | 70.1% (active)
O=C(C=CC(=O)Nc1ccc(F)cc1F)Nc1ccc(F)cc1F | 0.56%
CN1[C@H](Cc2ccccc2)COc2cccc(N3CCSCC3)c2S1(=O)=O | 4.7%

SMILES | inhibition
CCOC(=O)N1C(=O)C[C@](Sc2ccc(C)cc2)(C(=O)OC)[C@H]1c1ccccc1 | -2.71%
O=C(N/N=C/c1sc(N2CCCCC2)nc1-c1cccs1)c1cccnc1 | 5.88%
O=C(CSc1nnc(-c2ccccn2)n1-c1ccc(Cl)cc1)Nc1ccccc1-c1ccccc1 | 8.25%
O=C(/C=C/c1ccc([N+](=O)[O-])o1)NNC(=O)c1ccc(F)cc1 | 7.58%
O=C(O)C1CCCN1S(=O)(=O)c1ccc(Br)cc1 (centres undefined) | -0.5%
CCOC(=O)[C@]12CCCCC/C=C\1N(Cc1ccc(OC)cc1)C(=O)[C@H]2CC(=O)NCCCN1CCCC1=O | 0.52%
O=[N+]([O-])c1cc(Cl)cc(/C=N/NC(=S)Nc2cc(S(=O)(=O)N3CCOCC3)ccc2Cl)c1O | 37.7% (active)
Cc1cc(NS(=O)(=O)c2ccccc2)no1 | -0.66%
Cc1cc(C(=O)N/N=C/c2ccc(O)c([N+](=O)[O-])c2)c(C)n1-c1ccc(F)cc1 | 40.9% (active)
Cc1ccc(C(=O)N(Cc2ccccn2)CC2CCCO2)cc1 (centres undefined) | -0.73%
CCOc1ccccc1-n1c(SCC(=O)N2CCCC2)nnc1-c1ccoc1C | -6.11%
Cc1c(Cl)cccc1NC(=O)CC1SC(=NCC2CCCO2)NC1=O (centres undefined) | -0.81%
O=C(NN=Cc1ccco1)C(=O)Nc1ccc(Cl)c([N+](=O)[O-])c1 | 6.16%
CC(=O)N1CCC(C(=O)Nc2nc(-c3ccccc3)ns2)CC1 | 6.24%
CC1=C(C(=O)Nc2cc(C)ccn2)C(c2cnn(C)c2)C2=C(CC(c3ccccc3)CC2=O)N1 (centres undefined) | -6.66%
CCc1ccc(OC(C)C(=O)Nc2ccc(S(=O)(=O)Nc3cc(C)on3)cc2)cc1 (centres undefined) | 36.2% (active)
CC1CCCCN1S(=O)(=O)c1ccc(C(=O)Nc2nnc(-c3cccs3)o2)cc1 (centres undefined) | 49% (active)
N#CCC(=O)Nc1ccc(C(=O)OCC(=O)Nc2sc3c(c2C#N)CCCC3)cc1 | 37.6% (active)
Cc1nc(C)c(-c2nnc(-c3cccc(S(=O)(=O)N(C)C)c3)o2)cc1C(=O)NN | 10.6%
O=C(O)/C(=C/c1cccnc1)NC(=O)c1ccccc1 | 1.01%
COC(=O)Nc1ccc(S(=O)(=O)Nc2cc(OC)nc(OC)n2)cc1 | 1.9%
CCN1C(=O)N[C@@H]2C[C@H](C(=O)N3CCCC3)[C@H](C)[C@H](c3ccccc3)C[C@@H]21 | 1.47%
CN[C@H]1C[C@H]2c3[nH]c4c(-c5ccccc5)cccc4c3CCN2C(=O)[C@H]1[C@H](C)O | 1.12%

SMILES | inhibition
O=C(Nc1ccc(S(=O)(=O)Nc2ncccn2)cc1)c1cncc(Br)c1 | -0.76%
Cc1ccc(Cc2nnc(SCC(=O)Nc3ccccc3C)[nH]c2=O)cc1 | 15.2%
Cc1cc(C)cc(OCC(=O)NCc2cc(C)nc3ccccc23)c1 | -3.64%
COc1ccc(-c2cc(C(=O)NC(Cc3c[nH]c4ccccc34)C(=O)O)c(C)o2)cc1OC (centres undefined) | 53.8% (active)
COC(=O)C(C(=O)OC)c1ccccc1NS(=O)(=O)c1cccc2ccccc12 | 6.69%
C=CCNc1nc(N)c(C(=C(C#N)C#N)c2ccccc2)s1 | 35.8% (active)
Cc1ccc(-c2nc(C3CCCN(S(=O)(=O)c4ccc(Br)s4)C3)no2)cc1 (centres undefined) | 5.63%
O=C(CSCc1ccc([N+](=O)[O-])cc1)NCCSCc1ccccc1 | -2.49%
CC(=NNC(N)=O)c1ccc(Cl)c(-n2cccc2)c1 | 1.94%
O=C(/C=C/Nc1ccc(S(=O)(=O)Nc2cnc3ccccc3n2)cc1)c1cccnc1 | 5.52%
O=C(COc1ccc2c3c(c(=O)oc2c1)CCC3)NC1CCCCC1 | -4.24%
CCOC(=O)c1c(-c2ccc(C)cc2C)csc1NC(=O)CSc1nnnn1C | 1.95%
Cc1ccc2nc(CN(C)C(=O)[C@@H](Cc3ccccc3)NC(=O)[C@H]3O[C@@H](n4ccc(=O)[nH]c4=O)[C@H](O)[C@@H]3O)[nH]c2c1 | 0.21%
C=CCn1c(=S)[nH]c2scc(-c3ccco3)c2c1=O | 51.7% (active)
CC(=N\NC(=O)c1cc(Br)ccc1O)/C(=N/O)C(=O)Nc1ccccc1 | 36.5% (active)
O=C(Nc1nc(-c2ccco2)c(-c2ccco2)s1)c1ccco1 | 70.5% (active)
CCOC(=O)C1=CC[C@@H](c2ccccc2)N(S(=O)(=O)c2ccc(C)cc2)[C@H]1c1cccc(OC)c1 | 7.08%
CC(C)(C)CC(=O)Nc1nc(C(N)Cc2ccc(C(F)(F)F)cc2)cs1 (centres undefined) | 1.66%
CCOC(=O)[C@]12CCCC3=C1N(CCC3)C(=O)[C@@H](CC(=O)N1CCSCC1)C2 | -0.18%
Cc1cc(NS(=O)(=O)c2ccc(NC(=O)c3cccc(OC(F)F)c3)cc2)nc(C)n1 | 4.48%
